Screens (PubChem BioAssay)
The list is not random: actives were taken first. Their share in the collection is about 5.4%.
PP5 primary: PP5 (human) phosphatase inhibition; purified PP5c, OMFP substrate fluorescence; inhibition, % at 6.7 µM; 0.18% of 320,000 active;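 active = inhibition above the campaign's mean inhibition across all tested compounds plus 3 SD, cut at about 9.5% in these data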;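 also: 0% = DMSO only and 100% = 100 µM cantharidin control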
CSC inhib: cancer stem cell inhibition. inhibition, % at 7.5 µM. AID 2717. 1.1% of 300,000 active. cancer stem cell-like cells viability, luminescence; in the data active = inhibition above about 75%; inconclusive = no clear call, values can overlap the other calls; tested in HMLE shEcad cells
ALR inh: human ALR oxidase inhibition via reduced H2O2; inhibition, % (test concentration not listed); AID 485317; purified ALR, DTT oxidation, H2O2 HRP-luminol luminescence; 3.8% of 290,000 active;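 active = mean replicate inhibition above about 79%, with every replicate also reaching it, limit read from the data; inconclusive = only one of the two criteria met; inactive = mean below limit and not every replicate reaching it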
Target sequence (P55789 whole entry, looked up): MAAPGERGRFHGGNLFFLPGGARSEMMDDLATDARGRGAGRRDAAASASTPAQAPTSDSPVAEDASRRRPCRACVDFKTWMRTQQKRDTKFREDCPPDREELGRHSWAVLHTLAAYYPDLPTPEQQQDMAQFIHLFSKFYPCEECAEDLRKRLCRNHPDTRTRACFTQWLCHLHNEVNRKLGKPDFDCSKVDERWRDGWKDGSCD
PP1 counter: counter-screen for PP5 inhibitors: inhibitors of human PP1-alpha; P62136; purified PP1alpha, OMFP fluorescence; inhibition, % at 6.7 µM; 0.9% of 320,000 active; AID 2235;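 active = inhibition above the mean inhibition of all tested compounds plus 3 SD, computed separately for each screening campaign, cut at about 15% in these data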
Target sequence (P62136 whole entry, looked up): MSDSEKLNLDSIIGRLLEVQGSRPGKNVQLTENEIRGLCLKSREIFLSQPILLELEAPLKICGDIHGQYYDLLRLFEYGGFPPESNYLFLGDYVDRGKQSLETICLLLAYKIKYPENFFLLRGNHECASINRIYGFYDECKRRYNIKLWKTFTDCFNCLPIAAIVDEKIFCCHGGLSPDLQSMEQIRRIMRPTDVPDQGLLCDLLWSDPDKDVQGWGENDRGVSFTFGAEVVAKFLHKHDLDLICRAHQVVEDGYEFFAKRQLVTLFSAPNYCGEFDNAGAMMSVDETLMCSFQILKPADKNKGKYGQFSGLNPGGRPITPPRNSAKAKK
Calb FLC: C. albicans growth modulation with fluconazole | C. albicans CaCi-2 (fluconazole-resistant clinical isolate) + fluconazole, Alamar Blue growth, 48 h | growth inhibition, % (test concentration not listed) | 0.57% of 300,000 active | AID 1979;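 active = growth inhibition above about 58% in most replicates, limit read from the data, passing the limit was not always enough; inconclusive = exactly half the replicates above a set limit; inactive = most replicates below a set limit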;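 also: all wells also contain fluconazole at 8 µg/ml as a sub-toxic cotreatment; 0% = median of DMSO wells and 100% = median of geldanamycin control wells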
The depositor's hits bear a star; ? = inconclusive; . = no result shown.

SMILES | PP5 primary | CSC inhib | ALR inh | PP1 counter | Calb FLC
C=CCOc1cc(C)nc(-c2ccccc2O)n1 | 1.9 | -13.4 | . | 3.3 | 4.4
COc1ccc(C2=CSC3=NCCN23)cc1OC | -1.1 | -5.4 | 95.9* | -0.8 | -30.1
O=C(CCCNc1ccccc1)N/N=C/c1cccs1 | 1.1 | -5.0 | 98.2* | -2.0 | 28.6
Cc1occc1C(=O)N/N=C/C=C/c1ccc(N(C)C)cc1 | -0.5 | 1.4 | 99.3* | -0.4 | -8.5
CC(=O)C1=C(O)C(=O)N(c2ccc(O)cc2)C1c1ccc(Cl)cc1 (stereo not given) | 1.1 | -12.7 | 81.0* | 5.4 | 9.5
COc1ccc(-c2cc([C@H]3[C@@H]4C=CCC[C@@]4(C)C(=O)N3Cc3ccccc3)ccc2F)cc1OC | 1.9 | 91.1* | -6.1 | -1.4 | 0.5
Cc1ccc(CSc2ncccc2C(=O)O)cc1 | -1.0 | -4.4 | -3.6 | 1.9 | -0.1
CCCCC(CCC(=O)O)(C(=O)OCC)c1csc(Nc2ccc(C)cc2)n1 (stereo not given) | 2.2 | -0.3 | 98.8* | -4.6 | -0.5
CC(C)N(CCCNC(=O)c1ccc(N2CCCC2=O)cc1)Cc1ccccc1 | -0.6 | -1.6 | -4.5 | -0.7 | 6.7
COc1ccc(/C=N/NC(=O)c2[nH]c3ccc(C)cc3c2-c2ccccc2)c(C(=O)O)c1OC | 2.1 | 3.2 | 98.7* | 3.5 | 4.8
COc1ccc(C2c3[nH]c4ccccc4c3C[C@H]3C(=O)N(CCCO)CC(=O)N23)cc1OC (stereo not given in full) | 0.8 | 2.1 | -9.6 | 2.5 | 16.9
COc1cc(NS(=O)(=O)c2ccc(N/C=C(\C#N)c3nc4cc(Cl)ccc4o3)cc2)nc(OC)n1 | 0.1 | 94.7* | 9.6 | 5.9 | 8.9
COc1ccc(-c2sc3ccccc3c2-c2ccc(OCCN3CCCCC3)cc2)cc1 | . | 139.2* | 0.4 | . | .
O=C(CSc1nc(O)cc(=O)[nH]1)N1CCCc2ccccc21 | -2.7 | -13.3 | 98.8* | -1.8 | -9.1
CCCCCCSc1ccc(-c2nc3ccc(Cl)cn3c2NC2CCCCC2)cc1 | . | 10.2 | -1.1 | . | .
O=C(CSc1nc2ccccc2s1)N1CCCCC1 | 0.5 | -4.3 | 99.5* | 0.6 | -8.4
O=C(NCCCc1ccccc1)Nc1cccc(Cl)c1 | 4.1 | 21.3 | -1.8 | 3.6 | 106.8*
CC(=O)N1CCN=C1SCc1ccc(C(F)(F)F)cc1 | 1.3 | 17.2 | 99.0* | 0.9 | 2.6
C=CCn1c(CCn2c3ccccc3c3ccccc32)n[nH]c1=S | 3.8 | 7.9 | 40.8 | 5.0 | -1.8
COc1ccc(CCNC(=S)Nc2cccc(C)c2)cc1 | 2.1 | -5.5 | -5.9 | 0.2 | -0.2
Cc1ccc(/C=N/NC(=O)CSc2nc3ccccc3n2C)s1 | 0.5 | 16.7 | 88.6* | -5.0 | 13.3
Cc1ccc(S(=O)(=O)N(CC(=O)NCCSc2ccccn2)c2ccc(C)c(C)c2)cc1 | 3.6 | 4.3 | . | 0.8 | 8.4
CCn1c(SCC(=O)Nc2ccc(OC)c(OC)c2)nnc1-c1ccco1 | -2.0 | -8.2 | -9.2 | 0.0 | 0.1
CC(C)=C1C(=O)NN(c2ccc(F)c(Cl)c2)C1=O | 1.0 | 4.4 | 94.2* | 1.8 | 101.3*
CCOC(=O)N1CCC(NC(=O)CCC(=O)c2ccccc2)CC1 | -5.4 | 7.5 | 2.7 | -0.1 | 5.4
SMILES | PP5 primary | CSC inhib | ALR inh | PP1 counter | Calb FLC
Cc1cccc(NC(=O)c2nc[nH]c2C(=O)NCCCCCNC(=O)OC(C)(C)C)c1 | 5.2 | 4.0 | 0.5 | 3.6 | .
Nc1c(C(=O)Nc2ccc(F)cc2)sc2nc(-c3ccco3)ccc12 | 1.4 | -8.2 | 3.3 | 16.5* | -9.8
CN(C)c1ccc(/C=N/OC(=O)Nc2ccccc2)cc1 | 1.5 | 26.1 | 84.3* | -1.8 | -16.0
Oc1ccc(-c2cc(-c3ccc(O)cc3)nc(-c3ccccc3)n2)cc1 | 3.7 | 104.8* | 47.7 | -2.3 | -0.6
COc1ccc2oc(C)c(C(=O)NN)c2c1 | -1.4 | . | 85.3* | 4.4 | 23.3
Cc1ccc(N2C(=O)CC(NNc3nc4ccccc4s3)C2=O)cc1C (stereo not given) | 4.5 | -7.2 | 2.7 | -0.8 | -2.6
COc1ccccc1CNC(=O)C(C)n1nc(C)c2c(C)n(-c3ccccc3)nc2c1=O (stereo not given) | -2.2 | -17.1 | -6.4 | -4.5 | -7.1
O=C(N/N=C/c1ccccc1F)NC1CCCCC1 | -1.4 | 1.3 | -6.8 | 1.9 | -24.2
CCN(CC)C(=O)CSC1=N/C(=C/c2ccco2)C(=O)N1c1ccc(OC)c(Cl)c1 | 1.2 | 6.0 | 97.5* | 6.1 | -8.8
CCOC(=O)c1c(C)[nH]c(C(=O)OCC(=O)N2CCN(S(=O)(=O)c3ccc(C)cc3C)CC2)c1C | 2.7 | 5.4 | -3.4 | -2.4 | .
COc1cc(/C=N/N=C2/C(=O)Nc3ccccc32)ccc1O | 2.4 | -8.4 | 98.7* | -1.5 | 11.1
CCOC(=O)C(=Cc1ccc(F)cc1)C(=O)OCC | -7.5 | 95.8* | -2.0 | -3.8 | -25.5
COc1cccc(NC(=O)c2cc([N+](=O)[O-])ccc2NC(=O)CNCC2CCCO2)c1 (stereo not given) | 4.2 | -6.8 | 99.6* | -3.5 | 27.6
COc1cc(/C=N\Nc2nc3ccccc3o2)cc(OC)c1OC | 0.2 | 0.0 | -25.1 | -0.4 | 28.8
Cc1cc(SCC(=O)Nc2ccccc2)n2ncc(-c3ccccc3)c2n1 | 1.1 | -3.7 | -2.1 | 0.4 | -1.3
CSc1nc2ccc(Nc3nc(N4CCOCC4)nc(N4CCOCC4)n3)cc2s1 | 0.9 | . | 98.3* | -1.1 | .
COc1ccc(OC)c(/C=N/c2oc(-c3ccco3)c(-c3ccco3)c2C#N)c1 | 3.3 | 3.4 | 98.1* | -1.8 | 8.9
COc1ccccc1-c1cc(-c2ccc(O)cc2)nc(N)c1C#N | -2.4 | 19.1 | 96.1* | -8.1 | 1.9
C=C(C)C1CC=C(C)/C(=N/NC(=O)CNc2ccc(C)cc2C)C1 (stereo not given) | 1.4 | -0.5 | -9.3 | -3.8 | -28.4
CCOC(=O)N1CCN(C(=O)COc2ccccc2OC)CC1 | 0.2 | 5.8 | -13.0 | -2.5 | -16.8
CCN(C(=O)CSc1nc2ccccc2c(=O)n1Cc1ccc(C)cc1)C1CCS(=O)(=O)C1 (stereo not given) | 1.2 | -7.4 | 3.6 | -5.3 | 14.2
CN1CCN(C(=O)c2c(NC(=O)c3ccco3)sc3c2CCC(C(C)(C)C)C3)CC1 (stereo not given) | -0.1 | -9.0 | 6.9 | -4.0 | 4.1
CC1=NN(c2ccccc2)C(=O)/C1=C\c1ccc(Oc2ccc([N+](=O)[O-])cc2[N+](=O)[O-])cc1 | 8.6 | 3.3 | -16.1 | 3.0 | -39.5
Cn1cccc1/C=N/n1c(-c2ccc(Cl)cc2Cl)n[nH]c1=S | 0.7 | 1.4 | 97.0* | -2.7 | -6.4
N#C/C(=C\c1cccc(Cl)c1)C(=O)c1ccccc1 | . | 0.8 | 95.7* | . | -0.2
COc1ccc(OC)c(N2C(=O)CC(NNC(=O)c3ccc4c(c3)OCO4)C2=O)c1 (stereo not given) | . | -9.7 | -10.0 | . | .
